Screening data: PubChem BioAssay, National Center for Advancing Translational Sciences (NCATS)
Compounds with a hit are over-represented: about 3.3% of the library has one in this group of screens.
DRD3 antagonist: D3 dopamine receptor (human) antagonism | P35462 | D3R cells, DiscoveRx beta-arrestin luminescence, antagonist mode; stronger effect = lower value | max response, negative = inhibition, % | 360,000 compounds, 2.5% hits; in the data active means max response below about -50%; inconclusive means no clear call, values can overlap the other calls; further: on the % scale 0 is the no-effect control and ±100 the full control effect
Target sequence (P35462 whole entry, looked up): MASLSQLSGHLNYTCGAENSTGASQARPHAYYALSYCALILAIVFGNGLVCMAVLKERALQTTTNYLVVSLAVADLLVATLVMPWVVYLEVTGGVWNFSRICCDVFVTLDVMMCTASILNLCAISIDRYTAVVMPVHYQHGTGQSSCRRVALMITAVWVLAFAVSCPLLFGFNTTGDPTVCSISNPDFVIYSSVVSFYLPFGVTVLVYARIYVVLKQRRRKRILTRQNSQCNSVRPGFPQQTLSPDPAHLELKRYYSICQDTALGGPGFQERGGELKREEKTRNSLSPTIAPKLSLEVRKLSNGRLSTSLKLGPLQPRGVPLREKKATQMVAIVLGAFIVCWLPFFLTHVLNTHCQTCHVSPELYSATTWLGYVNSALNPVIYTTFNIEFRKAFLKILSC
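Cells plated overnight at 1500 cells/well, then exposed to library compounds with dopamine controls for 90 minutes at 37 degrees C. DiscoveRx reagent added for 30–60 minutes at room temperature; luminescence read, quantitative HTS format.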
LDHA inh: blocks human lactate dehydrogenase A. P00338. purified LDHA, NADH/diaphorase-resazurin fluorescence; stronger effect = lower value. activity change, % (values are at about 110 or 230 µM). AID 1347041. 480,000 compounds, 0.15% hits; in the data active means activity change below about -30%; inconclusive means mostly about -25% to -30%;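 further: plate controls were DMSO wells for no effect and wells without enzyme for full effect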
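Human LDH5 (2 nM) was incubated with 0.06 mM NADH and 0.2 mM pyruvate for 5 min at room temperature in Tris pH 7.4. Remaining NADH was coupled through diaphorase/resazurin, and resorufin fluorescence was read at 0 and 20 min.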
PI5P4Ka inh: inhibitors of human PI5P4K alpha | PI5P4Kalpha enzyme, ADP-Glo luminescence, 60 min; stronger effect = lower value | max response, % | 330,000 compounds, 1.2% hits | AID 652105; active means max response of -50% or lower; inconclusive means between -30% and -50%; inactive means -30% or higher; further: value at the top dose of about 77 µM; on the % scale 0 is the no-effect control and ±100 the full control effect
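Enzyme plus substrate dispensed, test compounds pinned in, then ATP (5 microM final) added. After 60 min at RT, ADP-Glo reagent 1 for 45 min and reagent 2 for 30 min preceded luminescence imaging.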
PI4K2A inh: blocks human PI4K2A kinase activity | Q9BTU6 | 420,000 compounds, 0.13% hits | purified PI4K2A, ADP-Glo luminescence, 1 h; stronger effect = lower value | activity change, negative = inhibition, % at 76.9 µM; in the data active means activity change below about -50%; inconclusive means mostly about -30% to -49%;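 further: -100% = wells without enzyme as full effect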
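In this quantitative HTS, ADP production by PI4K2A was quantified luminescently after 1 h at ambient temperature; 100 microM adenosine served as plate-quality control.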
D3 ag: agonists of human D3 dopamine receptor; 410,000 compounds, 0.58% hits; AID 652048; max activation, %; P35462; D3R DiscoveRx beta-arrestin cells, luminescence, 90 min; in the data active means max activation above about 30%; further: 0% is about no effect
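Agonist mode: compounds and dopamine controls were applied to plated cells for 90 min at 37 degrees C after an overnight attachment at 1500 cells/well. Luminescent read-out followed 30 - 60 minutes at room temperature with DiscoveRx detection reagent.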
An asterisk follows results filed as active; ? = inconclusive; . = no result shown; ! = a repeat was not active.

SMILES | DRD3 antagonist | LDHA inh | PI5P4Ka inh | PI4K2A inh | D3 ag
O=C(Nc1ccc2c(c1)CCC2)c1cc(Cl)ccc1Cl | . | 3 | . | . | .
Oc1c(CN2CCOCC2)cc(CN2CCOCC2)c(O)c1CN1CCOCC1 | 8 | 28 | -3 | 0 | -1
CC1CCN(CCCNC(=O)c2n[nH]c(=O)c3ccccc23)CC1 | -62* | 2 | -1 | 19 | 1
C=C1C(O)[C@@H]2O[C@]3(CC[C@H](/C=C/C(C)[C@@H]4CC(C)=CC5(O[C@H](C[C@@](C)(O)CO)CCC5O)O4)O3)CC[C@H]2O[C@@H]1C(O)CC(C)[C@H]1OC2(CCCCO2)CCC1C (some centres not stated) | -78* | 6 | -2 | -2 | -29
O=C1NC(c2ccccc2)C(C(=O)c2cccs2)=C1O (configuration not stated) | -58* | -1 | 1 | -4 | -10
O=C(NCc1ccccc1)C1=C[C@H](c2csc3ccccc23)C[C@H](OCc2ccc(CO)cc2)O1 | 0 | -13 | -2 | 6 | -11
CCc1ccc2c(c1)-c1ccccc1S(=O)(=O)N2CC(=O)Nc1cccc(C(=O)OC)c1C | . | 8 | . | . | .
O=C(/C=C/c1ccncc1)c1ccc2c(c1)OCCO2 | -54* | -11 | 0 | 1 | 2
O=C1COc2ccc(C(=O)COC(=O)c3ccccc3F)cc2N1 | -51* | -10 | -14 | -2 | -1
COc1ccc(/C=C2\CN(Cc3ccccc3)C/C(=C\c3ccc(OC)c(O)c3)C2=O)cc1O | -53* | 1 | -14 | -6 | -16
CN(C)c1ccc(Nc2ccc([N+](=O)[O-])cn2)cc1 | -60* | 3 | 0 | -5 | -9
CCn1c(SCC(=O)Nc2sc3c(c2C#N)CCCC3)nnc1-c1ccco1 | -72* | -3 | -10 | 0 | -5
c1ccc2c(c1)CCCC2NCc1cccc2ccccc12 (configuration not stated) | . | 2 | . | . | .
CO[C@H]1C=CO[C@@]2(C)Oc3c(C)c(O)c4c(O)c(c(C=NN5CCN(C)CC5)c(O)c4c3C2=O)NC(=O)C(C)=CC=C[C@H](C)[C@H](O)[C@@H](C)[C@@H](O)[C@@H](C)[C@H](OC(C)=O)[C@@H]1C | -76* | 11 | 4 | -17 | -39
Cc1cccc(NC(=S)NNC(=O)c2csc(C(C)C)c2)c1 | 15 | -14 | . | 2 | -3
COc1ccc(C2=C(C#N)C(=O)OC2)cc1 | -56* | 1 | -1 | -2 | 1
CCOc1ccc(S(=O)(=O)Nc2ccc(N3CCNCC3)c(C(=O)NCC(C)C)c2)cc1 | . | -1 | . | . | .
O=C(NC1CCCC1)C12CC3CC(C1)CC(c1ccccc1)(C3)C2 | . | 9 | . | . | .
c1ccc(COc2ccc(OCCCCN3CCCC3)cc2)cc1 | -14 | -14 | -6 | 2 | -17
CCc1ccc(C2C(C#N)=C(N)SC(N)=C2C#N)s1 | 13 | 8 | -75* | -4 | 1
COC(=O)c1c(NC(=O)c2ccc(C(=O)c3ccccc3)cc2)sc2c1CC(C)(C)NC2(C)C | -11 | -2 | -3 | -2 | 1
O=C1NC2(CCN(S(=O)(=O)c3ccccc3)CC2)Nc2ccccc21 | . | -1 | . | . | .
CC(C)c1ccc(C2CC(=O)NC3=C2C(=O)CC(C)(C)C3)cc1 (configuration not stated) | . | 6 | . | . | .
O=C(Nc1nc(-c2ccc(Cl)s2)cs1)C1CC1 | . | -34* | . | . | .
COc1ccccc1CNC(=O)CSC1=NC2(CCCCC2)N=C1c1cccs1 | . | 18 | . | . | .
SMILES | DRD3 antagonist | LDHA inh | PI5P4Ka inh | PI4K2A inh | D3 ag
CC(Oc1ccccc1Cl)C(=O)Nc1ccc(S(=O)(=O)N2CCN(C)CC2)cc1 (configuration not stated) | 10 | -21 | -67* | ? | 4
COc1ccc(N2CCN(c3nc4ccc(C)cc4n4nnnc34)CC2)cc1 | . | 0 | . | -1 | 73*
CCOC(=O)C(C)(C)N(Cc1ccccc1C)S(=O)(=O)c1ccc(Cl)c([N+](=O)[O-])c1 | -50* | -3 | 15 | 6 | -3
O=c1cc(C(F)(F)F)c2sc(N3CCCCC3)nc2[nH]1 | -57* | -5 | -3 | 4 | 2
CCCN1C=CC(=C2C(=O)c3ccccc3C2=O)C=C1 | 20 | -14 | . | -54* | -8
COc1ccccc1OCC(O)CO (configuration not stated) | 5 | -2 | -26 | -3 | 83*!
C=CC[C@@H](CC(=O)N(CCO)Cc1ccccc1)C(=O)N[C@H](C)COC(=O)[C@@H](CC=C)Cc1ccc(F)cc1 | 162 | 0 | 5 | -2 | 40*
CCn1cnc2c1c(=O)n(CC(=O)NCC1(c3ccccc3)CCCC1)c(=O)n2Cc1ccccc1 | . | 0 | . | . | .
CCCCOCCCNC(=O)CCC(=O)NC(C)(C)C | . | 2 | . | . | .
COc1ccc(OC)c(CN2CCC(C)CC2)c1 | . | -4 | . | . | .
O=C(CNCC1CCCO1)Nc1ccc(N2CCCCCC2)cc1 (configuration not stated) | -21 | -10 | . | 15 | -10
COc1ccc2cc(/C=C/C(=O)N3CCN(CC(=O)N4CCCCCC4)CC3)ccc2c1 | 13 | 4 | 3 | 0 | 36*
Cc1cccc(NC(=O)c2cccn3c(-c4ccc(F)cc4)nnc23)c1C | . | 2 | . | . | .
Cn1cnc2c1c(=O)n(CC(=O)Nc1ccccc1C(=O)N1CCCCC1)c(=O)n2C | . | -1 | . | . | .
O=C(Cc1ccccc1)NC1CCN(Cc2ccccc2)CC1 | ? | -2 | 5 | 0 | -17
CCCNC(=O)c1ccc(Cl)nc1 | . | 0 | . | . | .
COC(=O)CSc1nnc(-c2ccc(NS(=O)(=O)c3ccc(Cl)s3)cc2)o1 | . | . | . | 10 | .
CCCCn1nnnc1C(c1cccc2ccccc12)N1CCN(C/C=C/c2ccccc2)CC1 (configuration not stated) | -107* | -1 | -17 | 3 | -13
OC[C@@H](O)[C@H](O)[C@H](O)[C@@H](O)CO | . | . | . | 0 | -8
N#Cc1c(NC(=O)CCC(=O)O)sc2c1CCCCC2 | 8 | 23 | -74* | -5 | -3
CNCCCC1Sc2ccccc2Oc2ccccc21 (configuration not stated) | -74* | -17 | 7 | 6 | 2
Cc1ccc(S(=O)(=O)Cn2cnnn2)cc1 | -78* | -7 | . | -8 | -1
NC(=O)c1csc(C2OC(CO)C(O)C2O)n1 (configuration not stated) | -12 | -2 | 3 | -1 | 0
Cc1cc(C)c2c(=O)[nH]c(SCc3ccccc3C)nc2n1 | -66* | -7 | -23 | -22 | -4
CC(O)(c1cccnc1)c1nc(-c2cccc(C(F)(F)F)c2)cs1 (configuration not stated) | 1 | 2 | 14 | -5 | 38*
O=C(Cn1c(=O)oc2cc(S(=O)(=O)N3CCCCCC3)ccc21)c1ccc(Cl)cc1 | . | -2 | . | . | .
